A selection: hits, their analogues and other compounds. The true share with any hit is near 2.5%.
GALK inhibitor: inhibitors of human galactokinase (GALK). P51570. recombinant GALK, Kinase-Glo ATP luminescence, 1 h. Potency, µM (highest dose often 57.5 µM), for the others: at the highest dose activity, negative = inhibition, hits mostly inhibitors. 44,000 tested, under 10 active. AID 1347072;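 note: plate controls were full GALK reaction for no effect and reaction lacking GALK for full effect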
Target sequence (P51570 whole entry, looked up): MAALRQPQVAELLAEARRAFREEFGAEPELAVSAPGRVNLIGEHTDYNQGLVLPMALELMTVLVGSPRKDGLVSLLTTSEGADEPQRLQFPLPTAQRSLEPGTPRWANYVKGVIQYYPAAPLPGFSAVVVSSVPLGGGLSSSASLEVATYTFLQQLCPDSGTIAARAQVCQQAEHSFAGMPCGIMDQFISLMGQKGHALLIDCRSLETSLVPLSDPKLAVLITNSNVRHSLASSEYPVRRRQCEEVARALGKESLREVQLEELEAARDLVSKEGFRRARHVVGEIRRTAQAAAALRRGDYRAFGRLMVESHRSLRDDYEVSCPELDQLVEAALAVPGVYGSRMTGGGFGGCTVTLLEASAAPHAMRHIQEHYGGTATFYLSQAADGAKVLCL
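Human GALK (5 nM) was incubated with 35 uM ATP and 100 uM galactose in 20 mM HEPES pH 8.0 with MgCl2, NaCl, DTT and BSA for 1 h at room temperature. Remaining ATP was measured by Kinase-Glo Plus luminescence.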
NTMT1 inh: inhibitors of human N-terminal methyltransferase NTMT1; Potency, µM (doses to about 114 µM), inactives show top-dose activity change, negative = inhibition, hits mostly inhibitors; AID 1645870; Q9BV86; NTMT1 MTase-Glo SAH luminescence, purified enzyme; hit rate 2.5% among 59,000;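 note: potency is the fitted concentration of half-maximal effect; plate controls were DMSO vehicle for no effect and no enzyme for full effect; nearly all actives have a fitted effect of over 65% in size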
Target sequence (Q9BV86 whole entry, looked up): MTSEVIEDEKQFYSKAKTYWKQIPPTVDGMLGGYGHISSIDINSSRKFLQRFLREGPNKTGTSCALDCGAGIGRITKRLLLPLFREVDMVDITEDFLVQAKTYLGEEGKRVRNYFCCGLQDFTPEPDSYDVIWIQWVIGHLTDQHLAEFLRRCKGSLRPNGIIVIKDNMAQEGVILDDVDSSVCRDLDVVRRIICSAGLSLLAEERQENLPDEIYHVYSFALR
HTT-AS act: activates huntingtin-antisense promoter activity; HEK293 HTT-AS promoter firefly luciferase reporter, 24 h; response scale: percent change from vehicle, -100% = no light; Potency, µM (top dose mostly 57.5 µM), for inactives: top-dose activity change, positive = activation, usual class: activators; hit rate 0.24% among 48,000; AID 1508624; note: potency is the fitted concentration of half-maximal effect; nearly all actives have a fitted effect of over 55% in size
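HEK293 cells carrying firefly luciferase reporters were seeded at 2,500 per well in Opti-MEM and cultured for 24 h. They were then treated with compounds at up to 57.5 uM final for 24 h at 37 degrees C before Dual-Glo luminescence readout.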
HTT prom inh: inhibits huntingtin promoter activity. Potency, µM (top dose mostly 57.5 µM), for the others: top-dose activity change, negative = inhibition, hits mostly inhibitors. hit rate 0.93% among 48,000. HEK293 HTT promoter firefly luciferase reporter, 24 h; note: potency is the fitted concentration of half-maximal effect; nearly all actives have a fitted effect of over 50% in size
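Firefly luciferase signal from promoter-reporter HEK293 cells was scaled between vehicle (0%) and zero RLU (-100%). Compounds were tested at final concentrations of up to 57.5 uM over 24 h at 37 degrees C. PTC124 at 50 uM final served as control inhibitor.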
OvCa metastasis: inhibitors of ovarian cancer cell adhesion and invasion in omental model; SKOV3ip1-GFP adhesion/invasion on 3D omental model, fluorescence; Potency, µM (titrated, usually from 45.8 µM), for inactives: at the top dose activity change, negative = inhibition, actives largely listed as inhibitors; hit rate 0.1% among 46,000;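 note: potency is the fitted concentration of half-maximal effect; plate controls were DMSO wells for no effect and tomatine positive control wells for full effect; nearly all actives have a fitted effect of over 65% in size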
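A 3D layer of primary human omental fibroblasts, mesothelial cells, fibronectin and collagen I, grown 48 hr, received SKOV3ip1-GFP cells in serum-free medium plus compounds at 0.36-46 umol/L. After 2 hr RT and 16 hr 37 C, fixed adherent GFP cells were counted; normalized to DMSO and tomatine.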
TSG101-PTAP inh: inhibitors of HIV-1 PTAP binding to human TSG101, validation; Fluorescence polarization, FITC-PTAP peptide/Tsg101, 20 min; Potency, µM (titrated, usually from 115 µM), hits mostly inhibitors; 44,000 tested, under 10 active; AID 1347069; note: potency is the fitted concentration of half-maximal effect; 0% is about no effect
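The Tsg101 binding domain, at 10 uM final, is mixed with compound and a FITC peptide bearing the PTAP motif (50 nM final). After 20 min at r.t., polarization is measured; actives defined by CRC class, efficacy cut-off 60% inhibition.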
NNMT counter: counter-screen for NTMT1 inhibitors: human NNMT inhibition. shares compounds with NTMT1 inh. NNMT MTase-Glo luminescence, SAH detection. Potency, µM (titrated, usually from 57.1 µM), for the others: at the highest dose activity, negative = inhibition, hits mostly inhibitors. hit rate 10% among 120
* hit, by the source's call; ! = a repeat was not active; [ ] = remark or other dose. Calls come from the whole dose curve; as a rule, active = well fitted curve in the direction sought with a large enough effect; inconclusive = small, poorly fitted or top-dose-only effect, or another doubt; inactive = no such curve, though single readings can be large; an effect the other way counts as inactive or inconclusive.

What do the screens show for `Cc1nnc(NC(=O)c2cccn(Cc3cccc(Cl)c3)c2=O)s1`?
GALK inhibitor: -1%; NTMT1 inh: -9%; HTT-AS act: 1%; HTT prom inh: 27%; OvCa metastasis: 6%; TSG101-PTAP inh: inactive

What do the screens show for `COc1ccc2c(c1)/C(=C/c1cnc[nH]1)C(=O)N2`?
NTMT1 inh: 40µM*

Results for Cc1ccc(-n2c(/C=C\c3ccc(F)c(F)c3)nc3ccccc3c2=O)c(C)c1 ?
GALK inhibitor: 4%; NTMT1 inh: 4%; HTT-AS act: -32%; HTT prom inh: 7.1µM*; OvCa metastasis: -1%; TSG101-PTAP inh: inactive

How did CC1(C)C(=O)N(c2ccc(C#N)c(C(F)(F)F)c2)C(=S)N1Cc1ccc(-c2cn[nH]n2)cc1 do in these assays?
NTMT1 inh: 25%

How did CC(C)(NC(=O)O[C@@H]1CN2CCC1CC2)c1csc(-c2ccc(F)cc2)n1 do in these assays?
NTMT1 inh: -91%

Results for CCCCCCCCCCCCCCCC[N+](C)(C)C ?
NTMT1 inh: 25µM*; HTT-AS act: -36%; HTT prom inh: inconclusive

What do the screens show for `Oc1cccc2cc(N3CCNCC3)cnc12`?
NTMT1 inh: 0%

How did N#Cc1cn([C@@H]2O[C@H](CO)[C@H](O)[C@@H]2O)c2ncnc(N)c12 do in these assays?
NTMT1 inh: 8.9µM*

How did N#Cc1cc2c(nc1SCC(=O)Nc1ccc(OC(F)(F)F)cc1)C1CCN2CC1 do in these assays?
GALK inhibitor: -3%; NTMT1 inh: 6%; HTT-AS act: -51%; HTT prom inh: 28µM*; OvCa metastasis: -16%; TSG101-PTAP inh: inactive

What do the screens show for `CCOc1ccc(CN(CCc2ccc3c(c2)OCO3)Cc2cccc(OC)c2)cc1`?
GALK inhibitor: -2%; NTMT1 inh: 2%; HTT-AS act: -28%; HTT prom inh: -29%; OvCa metastasis: 17%; TSG101-PTAP inh: inactive

Results for N#CC(OC1OC(COC2OC(CO)C(O)C(O)C2O)C(O)C(O)C1O)c1ccccc1 (stereo not given) ?
NTMT1 inh: 16%[29.8 µM]

Results for Oc1ccc([C@H]2CNCc3c2ccc(O)c3O)cc1O ?
NTMT1 inh: 2.8µM*; HTT-AS act: -8%; HTT prom inh: 0%

How did Nc1ccccc1C(=O)O do in these assays?
NTMT1 inh: 13%[57.5 µM]; HTT-AS act: -4%; HTT prom inh: 1%

What do the screens show for `O=C1C(I)=CC(=C(c2cc(I)c(O)c(I)c2)c2ccccc2C(=O)O)C=C1I`?
NTMT1 inh: 14µM*; HTT-AS act: -24%; HTT prom inh: -4%

Results for CCOC(=O)c1ccc(NC(=O)CSc2nc3c(cc2C#N)N2CCC3CC2)cc1 ?
GALK inhibitor: 9%; NTMT1 inh: -8%; HTT-AS act: -20%; HTT prom inh: -27%; OvCa metastasis: inactive; TSG101-PTAP inh: inactive

Results for C[C@H]1CCC[C@H](O)CCC/C=C/c2cc(O)cc(O)c2C(=O)O1 ?
NTMT1 inh: 1.4µM*; NNMT counter: 3.5µM*

What do the screens show for `O=C(CBr)Nc1ccc(Cl)cc1C(=O)c1ccccc1F`?
NTMT1 inh: 14µM*; HTT-AS act: -12%; HTT prom inh: -5%

How did CC1CCCC(O)CC(=O)Cc2cc(O)cc(O)c2C(=O)O1 (stereo not given) do in these assays?
NTMT1 inh: -15%[29.8 µM]

What do the screens show for `COC[C@H]1OC(=O)c2coc3c2[C@@]1(C)C1=C(C3=O)[C@@H]2CC[C@H](O)[C@@]2(C)C[C@H]1OC(C)=O`?
NTMT1 inh: -2%

How did Cc1cc(C)c(OP(=O)(OCc2c(-c3ccccc3)no[n+]2[O-])Oc2c(C)cc(C)cc2C)c(C)c1 do in these assays?
NTMT1 inh: -5%

What do the screens show for `CCOc1ccc(CCNC(=O)c2cc3ccccc3n2Cc2cccc(C)n2)cc1OCC`?
NTMT1 inh: 13%

What do the screens show for `COP(=S)(OC)SCN1C(=O)c2ccccc2C1=O`?
NTMT1 inh: 28µM*; HTT-AS act: -26%; HTT prom inh: -8%

What do the screens show for `COC(=O)[C@@]12OC[C@]34[C@H]([C@@H](O)[C@@H]1O)[C@@]1(C)CC(=O)C(O)=C(C)[C@@H]1C[C@H]3OC(=O)[C@H](OC(=O)/C=C(\C)C(C)C)[C@@H]24`?
NTMT1 inh: 17%

How did C/C=C(\C)C(=O)N[C@@H](c1ccccc1)[C@@H](O)C(=O)O[C@H]1C[C@@]2(O)[C@@H](OC(=O)c3ccccc3)[C@@H]3[C@]4(OC(C)=O)CO[C@@H]4C[C@H](O)[C@@]3(C)C(=O)[C@H](OC(C)=O)C(=C1C)C2(C)C do in these assays?
NTMT1 inh: 2%

How did COc1ccc(NC(=O)c2cccn(Cc3ccc(Cl)cc3)c2=O)c(OC)c1 do in these assays?
GALK inhibitor: 0%; NTMT1 inh: -20%; HTT-AS act: -50%; HTT prom inh: 13µM*; OvCa metastasis: -7%; TSG101-PTAP inh: inactive

What do the screens show for `Cc1[nH]ncc1-c1cc2nc([C@@H]3CC4CCN3CC4)[nH]c(=O)c2s1`?
NTMT1 inh: 12%

What do the screens show for `COc1cc(C)[nH]c(=O)c1CNC(=O)c1c(C)n([C@H](C)C2CCN(CC(F)(F)F)CC2)c2ccccc12`?
NTMT1 inh: -2%

Results for N#Cc1ccc(NC(=O)Nc2nnc(-c3ccncc3)s2)cc1Cl ?
NTMT1 inh: -9%

Results for CN(C)C(=S)SSC(=S)N(C)C ?
NTMT1 inh: 7.9µM*; HTT-AS act: -43%; HTT prom inh: -28%

How did Cc1cc(SCc2sc(-c3ccc(C(F)(F)F)c(F)c3)nc2C)ccc1OCC(=O)O do in these assays?
NTMT1 inh: 71µM*!; HTT-AS act: inconclusive; HTT prom inh: 17%; OvCa metastasis: 6%

How did CN1C(=O)[C@@H](NC(=O)[C@H](CCC(F)(F)F)[C@H](CCC(F)(F)F)C(N)=O)N=C(c2ccccc2)c2ccccc21 do in these assays?
NTMT1 inh: 5%

What do the screens show for `COc1cc(O)c2c(c1)CCC[C@@H](O)[C@H](O)C(=O)/C=C\C[C@H](C)OC2=O`?
NTMT1 inh: 10µM*

What do the screens show for `C[C@H](N)[C@H](O)c1ccc(O)c(O)c1`?
NTMT1 inh: 20µM*; HTT-AS act: -5%; HTT prom inh: -6%

What do the screens show for `CCOc1ccc(NC(=O)c2cccn(Cc3cccc(Cl)c3)c2=O)cc1`?
GALK inhibitor: 2%; NTMT1 inh: 8%; HTT-AS act: -34%; HTT prom inh: 16µM*; OvCa metastasis: inactive; TSG101-PTAP inh: inactive

What do the screens show for `CCOc1ccc(CN(CCc2ccc3c(c2)OCO3)Cc2cccc(Br)c2)cc1`?
GALK inhibitor: 1%; NTMT1 inh: 8.9µM*; HTT-AS act: -12%; HTT prom inh: 0%; OvCa metastasis: -30%; TSG101-PTAP inh: inactive

Results for CCCCCCCCCC(CC)c1ccc(S(=O)(=O)O)cc1 (stereo not given) ?
NTMT1 inh: 10µM*; HTT-AS act: -17%[116 µM]; HTT prom inh: 12%[116 µM]
